Experimental findings from PubChem BioAssay (EPA / NIEHS) are described below.

Records with an inconclusive call do not appear. Where a structure was tested more than once in an assay, its records may differ in their call. The source made the active and inactive calls. How the source made its calls, unless noted: active means hit-call score of the fitted dose curve at least 0.9, where 1 is the maximum; inconclusive means response in the unintended direction; inactive means score below 0.9.

Read-out in test [1]: Transforming Growth Factor (TGFA), TGFA (gene 7039)
As to the kind of experiment: LTEA_HepaRG_TGFA: Life Technologies and Expression Analysis (LTEA) Assay for Transforming Growth Factor (TGFA) using HepaRG (AID 2283532; active means hit-call score of the fitted dose curve at least 0.9, where 1 is the maximum; inactive means score below 0.9). Conditions: mRNA level, 48 h; actives raise or lower the signal. Put shortly: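 HepaRG (human liver line), 48 h exposure, 8 conc. half-log down from 100 uM, 0.5% DMSO vehicle, duplicates; serum-free induction medium. TGFA mRNA by TaqMan qRT-PCR, ACTB/GAPDH/POLR2A normalization; gain/loss fit vs DMSO.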

Read-out in test [2]: Transforming Growth Factor (TGFB1), TGFB1 (gene 7040)
As to the kind of experiment: LTEA_HepaRG_TGFB1: Life Technologies and Expression Analysis (LTEA) Assay for Transforming Growth Factor (TGFB1) Transporter using HepaRG (AID 2283533; active means hit-call score of the fitted dose curve at least 0.9, where 1 is the maximum; inactive means score below 0.9). Conditions: mRNA level, 48 h; actives raise or lower the signal. The method, boiled down: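 Eight-point concentration-response (max 100 uM, half-log) in HepaRG under serum-free induction conditions, 48 h. TGFB1 mRNA by qRT-PCR, housekeeping-normalized.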

Read-out in another test: TIMP1, TIMP1 (gene 7076)
As to the kind of experiment: LTEA_HepaRG_TIMP1: Life Technologies and Expression Analysis (LTEA) Assay for TIMP1 using HepaRG (AID 2283534; active means hit-call score of the fitted dose curve at least 0.9, where 1 is the maximum; inactive means score below 0.9;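 further: TaqMan qRT-PCR signal normalized to ACTB GAPDH and POLR2A housekeeping genes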). As to conditions: mRNA level, 48 h; actives raise or lower the signal. Put shortly: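 TIMP1 induction or repression in HepaRG cells after 48 h chemical exposure (eight concentrations, highest 100 uM), assessed by normalized qRT-PCR with bidirectional fitting to DMSO controls.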

Read-out in test [3]: Tumor necrosis factor receptor 1 (TNFRSF1A), TNFRSF1A (gene 7132)
As to the kind of experiment: LTEA_HepaRG_TNFRSF1A: Life Technologies and Expression Analysis (LTEA) Assay for Tumor necrosis factor receptor 1 (TNFRSF1A) using HepaRG (AID 2283535; active means hit-call score of the fitted dose curve at least 0.9, where 1 is the maximum; inactive means score below 0.9). As to conditions: mRNA level, 48 h; actives raise or lower the signal. Put shortly:
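Assay uses 48 h chemical treatment of differentiated HepaRG monolayers, tested in duplicate at eight concentrations from 100 uM downward in 0.5% DMSO. mRNA is normalized to ACTB, GAPDH and POLR2A, with induction or suppression fitted relative to vehicle.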

Read-out in test [4]: Thyroid Hormone Responsive (THRSP), THRSP (gene 7069)
As to the kind of experiment: LTEA_HepaRG_THRSP: Life Technologies and Expression Analysis (LTEA) Assay for Thyroid Hormone Responsive (THRSP) using HepaRG (AID 2283536; active means hit-call score of the fitted dose curve at least 0.9, where 1 is the maximum; inactive means score below 0.9). As to conditions: mRNA level, 48 h; actives raise or lower the signal. The method, boiled down: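 mRNA induction or loss relative to 0.5% DMSO vehicle was fitted bidirectionally across an eight-point curve whose highest exposure was 100 uM. Human HepaRG liver cells received chemicals in duplicate over 48 h before RNA extraction.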

Read-out in test [5]: Cellular tumor antigen p53 (Homo sapiens) (UniProt P04637)
As to the kind of experiment: LTEA_HepaRG_TP53: Life Technologies and Expression Analysis (LTEA) Assay for Tumor Protein P53 (TP53) using HepaRG (AID 2283537; active means hit-call score of the fitted dose curve at least 0.9, where 1 is the maximum; inactive means score below 0.9). Conditions: mRNA level, 48 h; actives raise or lower the signal. The method, boiled down: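 Read-out is TP53 transcript level by microfluidic qRT-PCR, normalised to three housekeeping genes and fitted bidirectionally against DMSO. Human HepaRG cells received compounds for 48 h, highest concentration 100 uM.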

Read-out in test [6]: UDP glucuronosyltransferase (UGT1A1), UGT1A1 (gene 54658)
As to the kind of experiment: LTEA_HepaRG_UGT1A1: Life Technologies and Expression Analysis (LTEA) Assay for UDP glucuronosyltransferase (UGT1A1) using HepaRG (AID 2283538; active means hit-call score of the fitted dose curve at least 0.9, where 1 is the maximum; inactive means score below 0.9). As to conditions: mRNA level, 48 h; actives raise or lower the signal. The method, boiled down:
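Readout is UGT1A1 transcript level by qRT-PCR, normalized to three housekeeping genes, after 48 h chemical treatment of HepaRG cells. Concentrations ran from 100 uM down in half-log steps with 0.5% DMSO, and gain or loss relative to DMSO was fitted.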

Read-out in test [7]: X-box binding protein 1 (XBP1), XBP1 (gene 7494)
As to the kind of experiment: LTEA_HepaRG_XBP1: Life Technologies and Expression Analysis (LTEA) Assay for X-box binding protein 1 (XBP1) using HepaRG (AID 2283540; active means hit-call score of the fitted dose curve at least 0.9, where 1 is the maximum; inactive means score below 0.9). Conditions: mRNA level, 48 h; actives raise or lower the signal. Put shortly:
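Eight concentrations (half-log, highest 100 uM, 0.5% DMSO) tested in duplicate on HepaRG cells over 48 h in serum-free induction medium; qRT-PCR of XBP1 normalised to ACTB, GAPDH, POLR2A.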

The nature of test [8]: LTEA_HepaRG_LDH_cytotoxicity: Cytotoxicity Assessment in the Life Technologies and Expression Analysis (LTEA) Assay (AID 2283563).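 On AC50: LDH activity released into spent culture medium as a marker of cell death.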 Put shortly:
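Spent-medium LDH after 48 h chemical exposure of HepaRG cells in serum-free induction medium; eight concentrations, half-log dilutions from 100 uM, duplicate wells, fitted upward relative to 0.5% DMSO.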

Test [9] can be described thus: TOX21_p53_BLA_p2_viability: Viability Assessment in the Tox21 HCT-116 p53 Agonism Beta-lactamase Assay, Phase 2 (AID 2283591).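 Further: compound exposure lasted 16 h at 37 °C; actives lower the ATP signal meaning cytotoxicity.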 Put shortly:
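Cytotoxicity readout: CellTiter-Glo ATP luminescence, 30 min at room temperature, after the beta-lactamase read. Cells were HCT116 exposed 16 h at 37C to compounds pin-transferred at 217-fold dilution from DMSO stocks.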

For test [10], the target named is Cellular tumor antigen p53 (Homo sapiens) (UniProt P04637). As to the kind of experiment: TOX21_p53_BLA_p2_ratio: Tox21 HCT-116 p53 Agonism Beta-lactamase Assay, Ratio, Phase 2 (AID 2283592). Put shortly: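 Human colon HCT116 cells with an inducible p53 beta-lactamase reporter are exposed to test chemicals for 16 h at 37C. Reporter induction is read as the 460/530 nm emission ratio after CCF4-AM loading, normalized to DMSO.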

Test [11] can be described thus: TOX21_p53_BLA_p3_viability: Viability Assessment in the Tox21 HCT-116 p53 Agonism Beta-lactamase Assay, Phase 3 (AID 2283593).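 Further: cells exposed to compound for 16 h before reading.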 Put shortly: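 Cellular ATP was quantified by CellTiter-Glo luminescence, read after 30 min at room temperature. Beforehand, HCT116 cells (4000/well) received compound 5 h post-seeding, 217-fold diluted from DMSO, then incubated 16 h at 37C.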

In test [12] the target is Cellular tumor antigen p53 (Homo sapiens) (UniProt P04637). As to the kind of experiment: TOX21_p53_BLA_p3_ratio: Tox21 HCT-116 p53 Agonism Beta-lactamase Assay, Ratio, Phase 3 (AID 2283596). Put shortly:
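HCT116 p53-bla cells (4000/well) given compound in DMSO (217-fold dilution) after 5 h, incubated 16 h at 37C. CCF4-AM substrate 2 h at room temperature; 460/530 nm emission ratio, gain fitted against DMSO.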

Test [13] can be described thus: TOX21_p53_BLA_p4_viability: Viability Assessment in the Tox21 HCT-116 p53 Agonism Beta-lactamase Assay, Phase 4 (AID 2283597).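 Further: hits lower the luminescence signal meaning cytotoxicity.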 Put shortly:
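Luminescent ATP readout (CellTiter-Glo, 30 min, room temperature) in the same wells as the p53 bla ratio. HCT116 cells were treated for 16 h at 37C with DMSO-dissolved compounds.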

The target in test [14] is Cellular tumor antigen p53 (Homo sapiens) (UniProt P04637). As to the kind of experiment: TOX21_p53_BLA_p5_ratio: Tox21 HCT-116 p53 Agonism Beta-lactamase Assay, Ratio, Phase 5 (AID 2283599). The method, boiled down: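 Beta-lactamase reporter ratio (blue 460 nm over green 530 nm, 405 nm excitation) after 2 h CCF4-AM loading, in HCT-116 cells exposed 16 h at 37 C to compounds pinned at 217-fold dilution. Increases relative to DMSO baseline scored.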

Test [15] in a line: TOX21_p53_BLA_p5_viability: Viability Assessment in the Tox21 HCT-116 p53 Agonism Beta-lactamase Assay, Phase 5 (AID 2283600). Put shortly: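 Seeded cells (4000/well) settle 5 h before compound addition. Plates then incubate 16 h at 37C, receive FRET substrate for 2 h, and finally CellTiter-Glo, with luminescence measured after a 30 min room-temperature incubation.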
For test [16], the target named is Cellular tumor antigen p53 (Homo sapiens) (UniProt P04637). As to the kind of experiment: TOX21_p53_BLA_p4_ratio: Tox21 HCT-116 p53 Agonism Beta-lactamase Assay, Ratio, Phase 4 (AID 2283601). Put shortly:
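Signal is the blue/green (460nm/530nm) ratio of cleaved versus uncleaved CCF4-AM substrate, read after 2 h substrate loading. Cells were HCT116 carrying the p53-responsive beta-lactamase reporter, dosed 16 h at 37C, 5% CO2; CellTiter-Glo measured in parallel.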

Read-out in test [17]: UDP glucuronosyltransferase (UGT1A6), UGT1A6 (gene 54578)
As to the kind of experiment: LTEA_HepaRG_UGT1A6: Life Technologies and Expression Analysis (LTEA) Assay for UDP glucuronosyltransferase (UGT1A6) using HepaRG (AID 2283539; active means hit-call score of the fitted dose curve at least 0.9, where 1 is the maximum; inactive means score below 0.9). Conditions: mRNA level, 48 h; actives raise or lower the signal. Put shortly: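 Measures mRNA change in HepaRG hepatic cells exposed 48 h to chemicals (eight-point, maximum 100 uM, 0.5% DMSO vehicle) in serum-free induction medium. Expression normalized to endogenous controls; DMSO served as negative control and baseline.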

Test [18] in a line: ATG_XTT_Cytotoxicity: Cytotoxicity Assessment in the Attagene TRANS-FACTORIAL HepG2 Assay (AID 2283584). The method, boiled down:
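24 h chemical exposure of reporter-transfected HepG2; XTT signal loss vs DMSO indicates cytotoxicity.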

Chain of Cellular tumor antigen p53 (Homo sapiens) (P04637 whole entry, looked up): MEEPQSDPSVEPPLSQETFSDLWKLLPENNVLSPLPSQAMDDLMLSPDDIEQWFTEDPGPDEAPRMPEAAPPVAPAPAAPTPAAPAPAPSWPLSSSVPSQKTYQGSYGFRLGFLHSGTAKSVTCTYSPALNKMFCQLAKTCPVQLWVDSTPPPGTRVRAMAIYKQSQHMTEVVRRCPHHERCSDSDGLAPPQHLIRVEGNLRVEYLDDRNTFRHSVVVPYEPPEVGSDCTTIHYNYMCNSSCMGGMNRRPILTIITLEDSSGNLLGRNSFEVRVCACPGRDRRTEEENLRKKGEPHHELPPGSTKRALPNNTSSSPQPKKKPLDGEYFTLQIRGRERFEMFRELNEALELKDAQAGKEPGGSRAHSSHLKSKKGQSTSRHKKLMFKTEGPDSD

Regarding `CCC12COCN1COC2`, the outcome in [1] is “inactive”; in test [2], “inactive”; with TIMP1, TIMP1 (gene 7076), “inactive”; in test [3] it was “inactive”; in test [4], “inactive”; in test [5], “inactive”. Further, the compound was called inactive in test [6], in test [7], in test [8], in test [9], in test [10] and in test [11]. Besides, the outcome in test [12], in [13], in [14], in test [15] and in test [16] was inactive.

For the compound `COP(=S)(OC)SCN1C(=O)c2ccccc2C1=O`, the outcome was “inactive” in test [1]; “inactive” in [2]; “inactive” in the test with TIMP1, TIMP1 (gene 7076); “inactive” in test [3]; “inactive” in test [4]; “inactive” in test [5]. The result in test [6], in test [7], in test [8], in [9], in test [10] and in [11] was inactive. Also, the result in [12], in [13], in test [14] and in test [15] was inactive.

On to `Brc1ccc(Oc2ccccc2)cc1`, for which the outcome is “inactive” in test [1]; “inactive” in the test with TIMP1, TIMP1 (gene 7076); “inactive” in test [3]; “inactive” in [4]; “inactive” in [5]; “inactive” in test [6]. The result in test [17], in test [7], in test [8], in [9], in test [10] and in test [11] was inactive. The result in test [12], in test [14], in test [15] and in test [16] was inactive.

Take `Nc1ccc(Cl)cc1N`: the AC50 – broadly, the concentration at which the activity in the assay is half-maximal – in test [1] was 16.1 µM (active); in test [3] it was 50 µM (active); in test [4], 19.3 µM (active); in [5] it was 12.4 µM (active); in test [6], 37.8 µM (active); in test [7], 21 µM (active). Besides, the AC50 in test [8] is 35.2 µM (active); in test [14], 74.7 µM (active). In addition, the outcome with TIMP1, TIMP1 (gene 7076) is “inactive”; in test [18] it was “inactive”; in [9], “inactive”; in test [10], “inactive”; in test [11], “inactive”; in [12], “inactive”. Besides, the compound was called inactive in [13], in [14] and in test [15].

For the compound `Oc1ccccc1Cl`, the outcome is “inactive” in [1]; “inactive” with TIMP1, TIMP1 (gene 7076); “inactive” in test [3]; “inactive” in test [4]; “inactive” in test [5]; “inactive” in [6]. Moreover, the compound was classed as inactive in test [17], in [7], in test [8], in [9], in [10] and in test [11]. The outcome in test [12], in test [14] and in test [15] was inactive.

As for `CCCSC(=O)N(CCC)CCC`, the outcome is “inactive” in test [1]; “inactive” with TIMP1, TIMP1 (gene 7076); “inactive” in test [3]; “inactive” in [4]; “inactive” in test [5]; “inactive” in test [6]. The outcome in test [7], in test [8], in [18], in [12], in test [13] and in [14] was inactive. Further, in test [15], the compound was classed as inactive.

As for `Clc1ccc(Cl)c(Cl)c1`, the outcome in test [1] was “inactive”; in [2] it was “inactive”; with TIMP1, TIMP1 (gene 7076) it was “inactive”; in test [4] it was “inactive”; in [5] it was “inactive”; in [6] it was “inactive”. In addition, the compound was called inactive in test [7], in test [8], in [18], in test [9], in test [10] and in test [11]. In addition, the outcome in test [12], in test [14], in [15] and in test [16] was inactive. In test [3], the AC50 is 50 µM (active).
